Measured values as given in PubChem BioAssay (NCATS).
Inconclusive results are not listed. Calls of active or inactive are those of the source. Calls come from the whole dose curve; as a rule, active = well fitted curve in the direction sought with a large enough effect; inconclusive = small, poorly fitted or top-dose-only effect, or another doubt; inactive = no such curve, though single readings can be large; an effect the other way counts as inactive or inconclusive.

What was measured:
[1] = molecular target: Cellular tumor antigen p53 (Homo sapiens) (UniProt P04637); assay: Primary qHTS for small molecule compounds that upregulate eGFP-tagged delta133p53alpha (in N-terminal) cells. (AID 2060322); settings: NCI-H358 eGFP-delta133p53alpha fluorescence, 24 h; activation: stronger effect = higher value;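 note: series mostly up to about 56 µM; 0% = DMSO vehicle and 100% = reference activator; nearly all actives have a fitted effect of over 75% in size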
Chain of Cellular tumor antigen p53 (Homo sapiens) (P04637 whole entry, looked up): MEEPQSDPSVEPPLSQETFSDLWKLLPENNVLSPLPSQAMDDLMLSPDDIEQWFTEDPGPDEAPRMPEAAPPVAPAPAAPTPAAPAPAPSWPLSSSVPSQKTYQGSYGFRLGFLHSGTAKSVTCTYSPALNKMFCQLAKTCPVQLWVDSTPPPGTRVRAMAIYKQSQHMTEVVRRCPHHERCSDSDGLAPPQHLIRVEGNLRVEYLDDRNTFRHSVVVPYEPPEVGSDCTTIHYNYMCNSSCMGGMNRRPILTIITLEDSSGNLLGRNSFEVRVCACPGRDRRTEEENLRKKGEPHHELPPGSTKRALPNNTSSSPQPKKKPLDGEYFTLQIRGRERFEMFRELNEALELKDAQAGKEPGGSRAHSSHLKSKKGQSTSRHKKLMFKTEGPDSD
Outline: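 NCI-H358 cells pre-induced 24 h with 10 ng/ml doxycycline to express N-terminal eGFP-delta133p53alpha, then dosed 24 h at 37C without doxycycline; fixed, Hoechst-stained, GFP intensity by laser scanning cytometry, normalized to DMSO (0%) and 57.5 uM 5-azacytidine (100%).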

[2] = molecular target: Aldehyde dehydrogenase, mitochondrial (Homo sapiens) (UniProt P05091); assay: qHTS for Inhibitors of the Aldehyde Dehydrogenase Family (ALDH2) Primary screen (AID 2061308);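 note: plate controls were vehicle for no effect and reference inhibitor for full effect; nearly all actives have a fitted effect of over 55% in size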
[3] = molecular target: Retinaldehyde dehydrogenase 3 (Homo sapiens) (UniProt P47895); assay: qHTS for Inhibitors of the Aldehyde Dehydrogenase Family (ALDH1A3) Primary screen (AID 2061315);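 note: plate controls were DMSO vehicle for no effect and reference inhibitor for full effect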

CC(C)C(=O)O[C@@H]1[C@@H](O)[C@@H](O[C@H]2O[C@H](CO)[C@@H](O)[C@H](O)[C@H]2O)O[C@H](CO)[C@H]1O
inactive: activation [1] 3.82% | Potency [2] | Potency [3]

C[C@@H]1O[C@@H](O[C@H]2[C@@H]3C=CO[C@@H](O[C@@H]4O[C@H](CO)[C@@H](O)[C@H](O)[C@H]4O)[C@@H]3[C@@]3(CO)O[C@@H]23)[C@H](O)[C@H](OC(=O)/C=C/c2ccc(O)cc2)[C@H]1OC(=O)/C=C/c1ccc(O)cc1
inactive: activation [1] -13% | Potency [2] | Potency [3]

O=C(OC[C@H]1O[C@H](O[C@H]2CO[C@H](CO)[C@@H](O)[C@@H]2O)[C@H](O)[C@@H](O)[C@H]1O)c1ccccc1
inactive: activation [1] -4.58% | Potency [2] | Potency [3]

CC(C)=CCC[C@](C)(O[C@@H]1O[C@H](CO[C@@H]2OC[C@@H](O)[C@H](O)[C@H]2O)[C@@H](O)[C@H](O)[C@H]1O)[C@H]1CC[C@]2(C)[C@@H]1[C@H](O)C[C@@H]1[C@@]3(C)CC[C@H](O[C@@H]4O[C@H](CO)[C@@H](O)[C@H](O)[C@H]4O)C(C)(C)[C@@H]3CC[C@]12C
inactive: activation [1] 6.33% | Potency [2] | Potency [3]

CC1(CO)CC[C@]2(C(=O)O[C@@H]3O[C@H](CO)[C@@H](O)[C@H](O)[C@H]3O)CC[C@]3(C)C(=CCC4[C@@]5(C)CC[C@H](O[C@@H]6O[C@H](C(=O)O)[C@@H](O)[C@H](O)[C@H]6O)C(C)(C)C5CC[C@]43C)C2C1 (stereo partly specified)
inactive: activation [1] -4.46% | Potency [2] | Potency [3]

CC1(C=O)CC[C@]2(C(=O)O[C@@H]3O[C@H](CO)[C@@H](O)[C@H](O)[C@H]3O)CC[C@]3(C)C(=CCC4[C@@]5(C)C[C@H](O)[C@H](O[C@@H]6OC[C@@H](O)[C@H](O)[C@H]6O)[C@@](C)(CO)C5CC[C@]43C)C2C1 (stereo partly specified)
inactive: activation [1] 6.87% | Potency [2] | Potency [3]

Cc1cn2c(N)c(Cl)cc(C(=O)NCC3CCN(CC(C)C)CC3)c2n1
inactive: activation [1] -0.893% | Potency [2] | Potency [3]

CN=C(N)NCCCCC/C=C(/C)CC(C)C1OC(=O)C(C)C(O)/C=C/C(C)C(O)CC(O)C(C)C(O)CCC(C)C(O)CC2(O)OC(CC(OC(=O)CC(=O)O)CC(O)CC(O)C(C)C(O)/C(C)=C/CCC1C)CC(O)C2O (stereo unspecified)
inactive: activation [1] -19.1% | Potency [2] | Potency [3]

COC(=O)C1=CO[C@@H](O[C@@H]2O[C@H](CO)[C@@H](O)[C@H](O)[C@H]2O)[C@@H]2[C@@H](CO)[C@@H](O)C(O)[C@H]12 (stereo partly specified)
inactive: activation [1] -1.79% | Potency [2] | Potency [3]

C/C=C(/C)C(=O)O[C@@H]1C[C@@H](OC(=O)/C(C)=C\C)[C@@]2(C)C3C(=O)C=C(C)C2C3C1(C)C
inactive: activation [1] -3.57% | Potency [2] | Potency [3]

O=S(=O)(NC1CCNCC1)c1cc(S(=O)(=O)c2ccccc2)ccc1C(F)(F)F
inactive: activation [1] 5.25% | Potency [2] | Potency [3]

CC12CC34C=CC(=O)C(C)(CCC(=O)O)C3C(CC1C4)O2 (stereo unspecified)
inactive: activation [1] 23.7% | Potency [2] | Potency [3]

C=C1C(O[C@@H]2O[C@H](CO)[C@@H](O)[C@H](O)[C@@H]2O)CC2C(C)(C)C(O)CCC2(C)C1CC/C(C)=C\CO (stereo partly specified)
inactive: activation [1] 6.11% | Potency [2] | Potency [3]

COc1ccc(/C=C/C(=O)O[C@@H]2[C@@H](O[C@@H]3O[C@H](CO)[C@@H](O)[C@H](O)[C@H]3O)[C@@H](O)[C@H](O[C@H]3C4C=CO[C@@H](O[C@@H]5O[C@H](CO)[C@@H](O)[C@H](O)[C@H]5O)C4[C@@]4(CO)O[C@@H]34)O[C@H]2C)cc1 (stereo partly specified)
inactive: activation [1] -9.92% | Potency [2] | Potency [3]

C=CC1C(O[C@@H]2O[C@H](CO)[C@@H](O)[C@H](O)[C@H]2O)OC=C(C(=O)OC)C1CC(=O)O (stereo partly specified)
inactive: activation [1] 23.2% | Potency [2] | Potency [3]

C=C1CCC2C(C)(C)CCC[C@]2(C)[C@H]1CC/C(C)=C/C(=O)O (stereo partly specified)
inactive: activation [1] -3.82% | Potency [2] | Potency [3]

CC1(C)C2CC=C(COC3OC(COC4OCC(O)(CO)C4O)C(O)C(O)C3O)C1C2 (stereo unspecified)
inactive: activation [1] 18.3% | Potency [2] | Potency [3]

CC(=O)OCC(=O)Nc1cc(C#N)cc(NC(=O)COC(C)=O)c1Cl
inactive: activation [1] 2.33% | Potency [2] | Potency [3]

C/C(=C\CCC(C)CCO)C(=O)OC[C@H]1O[C@@H](O[C@@H]2OC=C(C(=O)O)[C@H]3CC[C@](C)(O)[C@@H]23)C(O)[C@@H](O)C1O (stereo partly specified)
inactive: activation [1] -20.5% | Potency [2] | Potency [3]

COC(=O)C[C@H]1C(C)(C)[C@H](OC(=O)c2ccccc2)C2CC3=C4CC(=O)O[C@@H](c5ccoc5)[C@]4(C)CCC3[C@@]1(C)C2=O (stereo partly specified)
inactive: activation [1] -5.34% | Potency [2] | Potency [3]

CC(C)(C)[C@H](NC(=O)c1ccc(N)c(Cl)c1)C(=O)N1CCC[C@H]1C(=O)N[C@H](C#N)CC(=O)O
inactive: activation [1] -7% | Potency [2] | Potency [3]

CC1CC(C(O)C(C)(C)O)OC2CC3(C)C4(C)CCC5C(C)(C)C(=O)CCC5(C)C4CCC3(O)C12O (stereo unspecified)
inactive: activation [1] -11.5% | Potency [2] | Potency [3]
